One assay concerns WaGa. As to the kind of experiment: qHTS assay to identify novel small-molecules to repurpose for Merkel cell carcinoma treatment (AID 1296009). Further: nearly all actives have a fitted effect of over 60% in size. The conditions noted are these: MCC and control cell lines, CellTiter-Glo viability, 72 h; series mostly up to 46 µM. The gist of the method:
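Dose-response viability screen; 72 hr exposure at 37 degree celsius; CellTiter-Glo added, 10 min room temperature, luminescence read; RLUs scaled between no-cell and DMSO wells.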
On the technique in general: qHTS replaces the single test concentration by a dilution series.

The next assay has as its system C33A. As to the kind of experiment: Primary qHTS to identify gynecologic anti-cancer compounds using libraries of approved drugs and bioactive compounds (AID 1345084). Further: nearly all actives have a fitted effect of over 55% in size. The conditions noted are these: Gynecologic cancer cell panel viability, ATPlite luminescence, 48 h; series mostly up to 57.5 µM. A digest of the protocol:
(§1)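 48 h compound exposure at 37 C, 5% CO2; five-point qHTS. ATPlite luminescence readout of cell ATP.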

Another assay relates to CASKI. Described as above. The conditions noted are these: Gynecologic cancer cell panel viability, ATPlite luminescence, 48 h; series mostly up to 57.5 µM. A digest of the protocol:
as §1
Background: ATP-based viability assays read luminescence as a measure of living cells.

The next assay deals with HeLa. Described as above. As to conditions: Gynecologic cancer cell panel viability, ATPlite luminescence, 48 h; series mostly up to 57.5 µM. The gist of the method:
as §1

A further assay deals with JEG-3. The description is as above. The conditions noted are these: Gynecologic cancer cell panel viability, ATPlite luminescence, 48 h; series mostly up to 57.5 µM. The gist of the method: as §1
For another assay, the system named is OV90. The description is as above. The conditions noted are these: Gynecologic cancer cell panel viability, ATPlite luminescence, 48 h; series mostly up to 57.5 µM. The gist of the method: as §1
The next assay concerns SKOV3. Described as above. As to conditions: Gynecologic cancer cell panel viability, ATPlite luminescence, 48 h; series mostly up to 57.5 µM. The gist of the method: as §1
In another assay the test system is Tov-21-G. The assay is described as above. As to conditions: Gynecologic cancer cell panel viability, ATPlite luminescence, 48 h; series mostly up to 57.5 µM. A digest of the protocol:
as §1

For another assay, the system named is Tov112D. Described as above. The conditions noted are these: Gynecologic cancer cell panel viability, ATPlite luminescence, 48 h; series mostly up to 57.5 µM. The gist of the method:
as §1

Assay [1] in a line: Drug repurposing screens with cells derived from glioblastoma tumor samples (AID 1345199). Further: nearly all actives have a fitted effect of over 40% in size. The conditions noted are these: GBM patient neurospheres viability, ATP luminescence, 48 h. A digest of the protocol: (§2)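 Primary testing used CD133+ neurospheres from four GBM patients, seven concentrations, 48 h exposure and ATP-based viability; confirmation added three slower-growing patient lines.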

Another assay concerns astro. Described as above. The conditions noted are these: viability, ATP luminescence, 48 h; series mostly up to 45.9 µM. A digest of the protocol: as §2
A further assay has as its system Es-2. As to the kind of experiment: Primary qHTS to identify gynecologic anti-cancer compounds using libraries of approved drugs and bioactive compounds (AID 1345084). Further: nearly all actives have a fitted effect of over 55% in size. As to conditions: Gynecologic cancer cell panel viability, ATPlite luminescence, 48 h; series mostly up to 57.5 µM. The gist of the method: as §1
The test system of a further assay is Hek293T. The assay is described as above. The conditions noted are these: Gynecologic cancer cell panel viability, ATPlite luminescence, 48 h, control line for the selectivity index; series mostly up to 57.5 µM. A digest of the protocol: as §1
The test system of a further assay is PA-1. The assay is described as above. The conditions noted are these: Gynecologic cancer cell panel viability, ATPlite luminescence, 48 h; series mostly up to 57.5 µM. The gist of the method: as §1
The mark [2] stands for this setting: at 46.1 µM (top of the series), tumour line C.
Where [3] appears, read: at 20 µM (top of the series), tumour line C.
Setting [4] is: at 21.2 µM (top of the series), tumour line B.
[5] abbreviates: at 21.2 µM (top of the series), tumour line D.
[6] abbreviates: at 45.9 µM (top of the series), tumour line B.
[7] abbreviates: at 45.9 µM (top of the series), tumour line D.

This note sets out measurements from PubChem BioAssay (NCATS).

Inconclusive results are not listed. Values without a mark were called inactive. Active and inactive are the calls of the source. The call rests on the fitted dose curve; in most records, active means well fitted curve in the direction sought with a large enough effect; inconclusive means small, poorly fitted or top-dose-only effect, or another doubt; inactive means no such curve, though single readings can be large; an effect the other way counts as inactive or inconclusive.
On the % scale 0 is the no-effect control and ±100 the full control effect; potency means the concentration at half of the fitted maximal effect.

Regarding `O=C1CCc2ccc(OCCCCN3CCN(c4cccc(Cl)c4Cl)CC3)cc2N1`, the Potency result with WaGa, in the assay on C33A, in the assay on CASKI, in the assay with HeLa, in the assay with JEG-3 and with OV90 was “inactive” throughout. The Potency result in the assay with SKOV3, in the assay on Tov-21-G and in the assay with Tov112D was “inactive” each time. Also, the activity, negative = cell killing in [1] (setting [2]) is -16.8%. The Potency in assay [1] (tumour line A) is 3.98 µM (active); in assay [1] (tumour line B), 22.4 µM (active); in the assay with astro, 31.6 µM (active).

`Cc1cccc(CN2CCN(C(c3ccccc3)c3ccc(Cl)cc3)CC2)c1` (centres undefined): the Potency entry with WaGa, in the assay with C33A, in the assay with CASKI, in the assay on Es-2, in the assay on HeLa and in the assay with Hek293T was “inactive” in each case. In addition, the Potency result in the assay on JEG-3, in the assay on PA-1, in the assay with SKOV3, in the assay with Tov-21-G, in the assay with Tov112D and with astro was “inactive” each time.

In the case of `O=C(c1ccccc1)c1ccc2n1CCC2C(=O)O` (centres undefined), the Potency entry in the assay with WaGa, in the assay with C33A, in the assay on CASKI, with Es-2, in the assay on HeLa and in the assay with Hek293T was “inactive” throughout. The Potency entry in the assay with JEG-3, in the assay on OV90, in the assay on PA-1, in the assay on Tov-21-G, in the assay with Tov112D and in the assay with astro was “inactive” throughout. For the same molecule, the activity, negative = cell killing in [1] (setting [3]) is 0.506%; in assay [1] (setting [4]) it was -13.1%; in assay [1] (setting [5]), -2.23%; in assay [1] (at 21.3 µM (top of the series), tumour line A), -11%; in [1] (setting [6]), -9.76%; in assay [1] (setting [7]), -4.33%. In addition, in assay [1] (setting [2]), the activity, negative = cell killing is -1.4%.

As to `CC1=C(C(=O)O)N2C(=O)[C@@H](NC(=O)[C@H](N)C3=CCC=CC3)[C@H]2SC1`, the Potency result with WaGa, in the assay on C33A, with CASKI, with Es-2, in the assay on HeLa and with Hek293T was “inactive” throughout. Moreover, the Potency entry with JEG-3, in the assay on OV90, in the assay on PA-1, in the assay with SKOV3, in the assay with Tov-21-G and in the assay on Tov112D was “inactive” throughout. In addition, the Potency entry with astro was “inactive”. Further, the activity, negative = cell killing in [1] (setting [6]) is -8.4%; in assay [1] (setting [7]), -14.2%; in assay [1] (setting [2]) it was -3.66%.

For the molecule `Cc1ccc(S(=O)(=O)NC(=O)NN2CC3CCCC3C2)cc1` (centres undefined), the Potency entry in the assay on WaGa, in the assay with C33A, in the assay with CASKI, with Es-2, with HeLa and in the assay with Hek293T was “inactive” in each case. The Potency entry in the assay with JEG-3, in the assay with OV90, with PA-1, in the assay with SKOV3, in the assay with Tov-21-G and in the assay on Tov112D was “inactive” each time. Besides, the Potency entry in the assay on astro is “inactive”. For the same molecule, the activity, negative = cell killing in assay [1] (setting [3]) was -7.38%; in assay [1] (setting [4]), -4.46%; in [1] (setting [5]) it was -18.4%.

As to `Nc1ncn([C@H]2C[C@H](O)[C@@H](CO)O2)c(=O)n1`, the Potency entry with WaGa, with C33A, with CASKI, in the assay with Es-2, in the assay with HeLa and in the assay with Hek293T was “inactive” each time. Besides, the Potency entry in the assay on JEG-3, in the assay on OV90, in the assay on SKOV3, with Tov-21-G and in the assay on astro was “inactive” throughout. Also, the activity, negative = cell killing in [1] (setting [6]) was -23%; in assay [1] (setting [7]) it was -5.51%; in assay [1] (at 46 µM (top of the series), tumour line A), -24.9%; in assay [1] (setting [2]), -19.7%.

On to `CN(c1nccc(=O)[nH]1)C1CCN(c2nc3ccccc3n2Cc2ccc(F)cc2)CC1`, for which the Potency entry in the assay with WaGa, in the assay with C33A, in the assay on CASKI, in the assay on Es-2, in the assay on HeLa and in the assay on Hek293T was “inactive” each time. The Potency entry with JEG-3, in the assay with OV90, with PA-1, in the assay with SKOV3, in the assay with Tov-21-G and in the assay with Tov112D was “inactive” each time. Further, in the assay with astro, the Potency entry is “inactive”. Also, the activity, negative = cell killing in assay [1] (setting [6]) is -7.08%; in assay [1] (setting [7]), -20%; in assay [1] (setting [2]) it was -6.39%.

For `O=C(OC1C[C@H]2CC[C@@H](C1)[N+]21CCCC1)C(O)(c1ccccc1)c1ccccc1` (some centres undefined), the Potency entry in the assay with WaGa, in the assay on C33A, in the assay with CASKI, in the assay on Es-2, with HeLa and in the assay on Hek293T was “inactive” in each case. In addition, the Potency result in the assay on JEG-3, in the assay with OV90, in the assay on PA-1, in the assay with SKOV3, with Tov-21-G and in the assay on Tov112D was “inactive” throughout. Further, in the assay with astro, the Potency result was “inactive”. Besides, the activity, negative = cell killing in assay [1] (setting [6]) was -3.76%; in [1] (setting [7]), -11.8%; in assay [1] (setting [2]), -2.11%.

In the case of `Cc1nc(Nc2ncc(C(=O)Nc3c(C)cccc3Cl)s2)cc(N2CCN(CCO)CC2)n1`, the Potency entry with WaGa, in the assay with C33A, in the assay with HeLa, in the assay on Hek293T, with JEG-3 and in the assay on Tov112D was “inactive” throughout. Also, the figures for the Potency in the assay with PA-1 and in the assay with SKOV3 were 0.251 µM (active) and 14.1 µM (active), respectively.

For `CCN(CC)CCOc1ccc(Cc2ccccc2)cc1`, the Potency entry in the assay on WaGa, with C33A, in the assay on CASKI, in the assay on Es-2, in the assay with HeLa and in the assay on Hek293T was “inactive” each time. In addition, the Potency result in the assay on JEG-3, in the assay with Tov-21-G and in the assay on Tov112D was “inactive” each time. For the same molecule, in the assay with astro, the Potency is 22.4 µM (active).

For the molecule `Cc1cc(=O)oc2cc(O)ccc12`, the Potency entry in the assay with WaGa, in the assay on C33A, with CASKI, with Es-2, in the assay with HeLa and in the assay with Hek293T was “inactive” throughout. For the same molecule, the Potency entry in the assay with JEG-3, with OV90, in the assay with PA-1, in the assay with Tov-21-G, with Tov112D and in the assay with astro was “inactive” in each case. Moreover, the activity, negative = cell killing in assay [1] (setting [3]) is -8.91%; in [1] (setting [4]), -9.65%; in assay [1] (setting [5]) it was -8.02%.

Consider `CCc1nc(N)nc(N)c1-c1ccc(Cl)cc1`, for which the Potency was 11.9 µM (active) in the assay on WaGa; 5.01 µM (active) in the assay with C33A; 4.47 µM (active) in the assay with Es-2; 14.1 µM (active) in the assay with HeLa; 7.94 µM (active) in the assay with Hek293T; 7.94 µM (active) with OV90. Besides, the Potency was 7.94 µM (active) with PA-1, 3.16 µM (active) with Tov-21-G and 14.1 µM (active) in the assay with Tov112D. Also, the Potency entry with JEG-3, in the assay with SKOV3 and in the assay with astro was “inactive” in each case.

Take `Cn1c(NCCN(CCO)CCCc2ccc([N+](=O)[O-])cc2)cc(=O)n(C)c1=O`: the Potency entry in the assay on WaGa, with C33A, in the assay on CASKI, in the assay on Es-2, in the assay on HeLa and with Hek293T was “inactive” throughout. The Potency entry in the assay with JEG-3, in the assay on OV90, in the assay with PA-1, with Tov-21-G, with Tov112D and with astro was “inactive” throughout. The activity, negative = cell killing in assay [1] (setting [6]) is -18.9%; in assay [1] (setting [7]), -12.5%; in [1] (setting [2]), -1.17%. For the same molecule, the Potency in [1] (tumour line A) was 7.08 µM (active).
